Several values for one entry are separate records, joined by “and”; a condition that tells them apart may be missing. Equal entries are not always repeated. Records with an inconclusive call do not appear. Where a call stands in place of a potency, no number is given. Some compounds were tested as several samples or in several runs, with calls that do not always agree. Activity calls are given as the source filed them. Calls come from the whole dose curve; as a rule, active = well fitted inhibition curve with a large enough effect; inconclusive = small, poorly fitted or top-dose-only effect; inactive = no such curve, though single readings can be large or run the other way.
experiment: Primary qHTS for inhibitors of nuclear receptor binding SET domain protein 2 (NSD2) in an RCH-ACV wild type WT cells (2C) (AID 1645877); settings: RCH-ACV (leukaemia line) NSD2 WT (2C) viability, CellTiter-Glo, 72 h; series mostly up to 44.9 µM; note: nearly all actives have a fitted effect of over 70% in size
Source text: Assay Provider: Jonathan D. Licht, MD
University of Florida College of Medicine, Gainesville, FL
Mutations in epigenetic regulators are common in relapsed pediatric acute lymphoblastic leukemia (ALL). Here, we uncovered the mechanism underlying the relapse of ALL driven by an activating mutation of the NSD2 histone methyltransferase (p.E1099K). […] Correction of this mutation restored glucocorticoid sensitivity. The transcriptional response to glucocorticoids was blocked in NSD2 mutant cells due to depressed glucocorticoid receptor (GR) levels and the failure of glucocorticoids to autoactivate GR expression. […] Pre-treatment of NSD2 p.E1099K cell lines and PDX samples with PRC2 inhibitors reversed glucocorticoid resistance in vitro and in vivo.
High-throughput drug screening of isogenic RCH-ACV cell lines was performed at the National Center for Advancing Translational Science (NCATS), National Institutes of Health as previously described (1). Briefly, isogenic RCH-ACV NSD2 p.E1099K mutant (9B) and WT cells (2C) were plated at 500 cells/well in a 1536-well plate with a 72-hour incubation with compounds prior to addition of CellTiter-Glo to assess cell viability. NCATS libraries screened include: NPC, MIPE 5.0, Kinase and NPACT. To determine compound activity in the qHTS assay, the concentration-response data for each sample was plotted and modeled by a four-parameter logistic fit yielding IC50 and efficacy (maximal response) values. The area under the curve (AUC) of the dose-response curve ensures both efficacy (magnitude of cell killing) and potency (concentration that elicits cell killing) are accounted for in the analysis of activity.
1. Tobie D Lee, Olivia W Lee, Kyle R Brimacombe, Lu Chen, Rajarshi Guha, Sabrina Lusvarghi, Bethilehem G Tebase, Carleen Klumpp-Thomas, Robert W Robey, Suresh V Ambudkar, Min Shen, Michael M Gottesman, Matthew D Hall. A High-Throughput Screen of a Library of Therapeutics Identifies Cytotoxic Substrates of P-glycoprotein. Mol Pharmacol. 2019, Nov;96(5):629-640.

Compound	Potency
CCOCC(O)COc1ccc(NC(=O)CC[S+](C)C)cc1 (stereo not given)	inactive
CO[C@@]12[C@H](COC(N)=O)C3=C(C(=O)C(C)=C(N)C3=O)N1C[C@@H]1N[C@@H]12	inactive
O=C(O)c1cccnc1	inactive
COc1ccc(C(=O)CC(=O)c2ccc(C(C)(C)C)cc2)cc1	inactive
CCn1cc(C(=O)O)c(=O)c2cc(F)c(N3CCN(C)CC3)cc21	inactive
C1CCC(C(CC2CCCCN2)C2CCCCC2)CC1 (stereo not given)	8.33 µM (active)
CC(C)OC(=O)OCOP(=O)(CO[C@H](C)Cn1cnc2c(N)ncnc21)OCOC(=O)OC(C)C	inactive
CC(C)(Sc1cc(C(C)(C)C)c(O)c(C(C)(C)C)c1)Sc1cc(C(C)(C)C)c(O)c(C(C)(C)C)c1	inactive and 8.33 µM (active)
CCN(C)C(=O)Oc1cccc([C@H](C)N(C)C)c1	inactive
CCCc1cc(C(N)=S)ccn1	inactive
CCN[C@H]1C[C@H](C)S(=O)(=O)c2sc(S(N)(=O)=O)cc21	inactive
Nc1nc(=S)c2[nH]cnc2[nH]1	1.06 µM (active) and 742 nM (active)
Nc1nc(F)nc2c1ncn2[C@@H]1O[C@H](CO)[C@@H](O)[C@@H]1O	2.63 µM (active) and 84.1 nM (active) and 1.29 µM (active)
CCOC(=O)[C@H](CCc1ccccc1)N[C@H]1CS[C@H](c2cccs2)CN(CC(=O)O)C1=O	inactive
Cc1cccc(N(C)C(=S)Oc2ccc3ccccc3c2)c1	inactive and 14.8 µM (active)
CC(C(=O)O)c1ccc2c(c1)CC(=O)c1ccccc1S2 (stereo not given)	inactive
CCCc1nc(C)c2c(=O)[nH]c(-c3cc(S(=O)(=O)N4CCN(CC)CC4)ccc3OCC)nn12	inactive
CCCCS(=N)(=O)CCC(N)C(=O)O (stereo not given)	inactive
COC(=O)Nc1nc2ccc(C(=O)c3ccccc3)cc2[nH]1	106 nM (active) and 372 nM (active)
CCCOc1ccc(C(=O)OCCN(CC)CC)cc1N	inactive

Compound	Potency
COC(c1ccccc1)(c1ccccc1)[C@H](Oc1nc(C)cc(C)n1)C(=O)O	inactive
CCC(=O)O[C@]1(C(=O)CCl)[C@@H](C)C[C@H]2[C@@H]3CCC4=CC(=O)C=C[C@]4(C)[C@@]3(F)[C@@H](O)C[C@@]21C	inactive and 1 nM (active)
Cc1nnc(C(=O)NC(C)(C)c2nc(C(=O)NCc3ccc(F)cc3)c(O)c(=O)n2C)o1	inactive
Cc1nnc(NS(=O)(=O)c2ccc(N)cc2)s1	inactive
COc1cccc(N(C)C(=S)Oc2ccc3c(c2)CCCC3)n1	inactive
C#CCN[C@@H]1CCc2ccccc21	inactive
CCc1cc(C(N)=S)ccn1	inactive
Cn1nnc2c(C(N)=O)ncn2c1=O	inactive
CCC(=O)O[C@]1(C(=O)SCF)[C@H](C)C[C@H]2[C@@H]3C[C@H](F)C4=CC(=O)C=C[C@]4(C)[C@@]3(F)[C@@H](O)C[C@@]21C	inactive
CC1=NN(c2ccccc2)C(=O)C1	inactive
CCCN[C@H]1CCc2nc(N)sc2C1	inactive
NC(=O)c1cccnc1	inactive
CCCCCCNC(=O)n1cc(F)c(=O)[nH]c1=O	7.5 µM (active) and 8.33 µM (active)
Nc1[nH]c(=O)ncc1F	inactive
CC(C)NCC(O)c1ccc(NS(C)(=O)=O)cc1 (stereo not given)	inactive
CNC(=O)c1cc(Oc2ccc(NC(=O)Nc3ccc(Cl)c(C(F)(F)F)c3)cc2)ccn1	7.42 µM (active) and 5.15 µM (active)
C[C@@H](NCCCc1cccc(C(F)(F)F)c1)c1cccc2ccccc12	15 µM (active) and 14.8 µM (active)
N=C(N)c1ccc(OCCCCCOc2ccc(C(=N)N)cc2)cc1	4.22 µM (active) and 4.68 µM (active)
C[C@@H](CN1CC(=O)NC(=O)C1)N1CC(=O)NC(=O)C1	8.33 µM (active)
CCOC(=O)c1ccc(C#Cc2ccc3c(c2)C(C)(C)CCS3)nc1	inactive

From PubChem BioAssay (NCATS)
